Shown are actives, neighbours in structure and some others; about 19% of the full set was active somewhere.
KB-V1 cytotox: KB-V1 MDR subline cytotoxicity; KB-V1 MDR cells viability, CellTiter-Glo, 72 h; Potency, µM (titrated, usually from 46.1 µM), usual class: cytotoxic; 400,000 compounds, 3.4% hits; AID 1347076; note: nearly all actives have a fitted effect of over 60% in size
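Luminescent ATP read-out (CellTiter-Glo, 10 min) measures survival of drug-selected KB-V1 MDR cells after 72 h, 37 degrees C compound exposure. Medium: phenol-red-free DMEM, 10% FBS. Values from fitted concentration-response curves.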
KB-3-1 cytotox: kills parental KB-3-1 adenocarcinoma cells; Potency, µM (top dose mostly 46.1 µM), usual class: cytotoxic; KB-3-1 viability, CellTiter-Glo ATP luminescence, 72 h; AID 1347075; 400,000 compounds, 1.4% hits; note: nearly all actives have a fitted effect of over 60% in size
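Parental KB-3-1 viability, qHTS format: 72 h compound exposure, 37 °C; CellTiter-Glo; media-only wells and DMSO plates as controls; concentration-effect fits on corrected data.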
HT1080 IDH1KD tx: toxicity to HT-1080 IDH1 knockdown cells (counter line). HT-1080 IDH1 knockdown viability, ATP luminescence, 48 h. Potency, µM (top dose mostly 46.1 µM), for the others: at the top dose activity, negative = toxicity, most hits filed as cytotoxic. 360,000 compounds, 2% hits;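 note: 0% = DMSO wells and -100% = cell-free medium wells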
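Assay cells: HT-1080 with IDH1 knockdown, 750 per well, RPMI/5% FBS. Exposure: 48 h at 37 °C following 2 h pre-incubation. Read: CellTiter-Glo luminescence; fitted concentration-response, curve class assigned.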
DT40 TDP1 no CPT: qHTS for Inhibitors of human tyrosyl-DNA phosphodiesterase 1 (TDP1): qHTS in cells in absence of CPT | DT40 Tdp1-/- hTDP1 cells, no CPT, ATP luminescence, 48 h | Potency, µM (doses to about 46.2 µM), for the others: top-dose activity change, negative = growth inhibition, hits mostly inhibitors | 420,000 compounds, 15% hits | AID 686978, 2013; note: nearly all actives have a fitted effect of over 55% in size
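Cells were dispensed at 400 per well, compounds added by pin tool, plates incubated ≥48 hr at 37 °C, then CellTiter-Glo added for 30 min at room temperature before luminescence reading. Line: DT40 Tdp1-/- complemented with hTDP1; camptothecin omitted.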
DT40 TDP1 CPT: growth inhibition of DT40 Tdp1-/-;hTDP1 cells with camptothecin (screen for TDP1 inhibitors); chicken DT40 Tdp1-/-;hTDP1 cells + 20 nM CPT, ATP luminescence, 48 h; Potency, µM (highest dose often 46.2 µM), for the others: at the top dose activity change, negative = growth inhibition, usual class: inhibitors; 420,000 compounds, 12% hits; AID 686979; note: nearly all actives have a fitted effect of over 55% in size
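Cell growth measured by CellTiter-Glo luminescence after a minimum 48 h, 37 C compound exposure with 20 nM CPT in Tdp1-knockout DT40 cells stably expressing hTDP1, seeded 400/well; qHTS titration format.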
HT1080-NT tox: kills 2HG-producing HT-1080-NT fibrosarcoma cells; 360,000 compounds, 1.6% hits; Potency, µM (top dose mostly 46.1 µM), for the others: at the highest dose activity, negative = less viability, actives largely listed as cytotoxic; AID 686970; HT-1080-NT fibrosarcoma viability, CellTiter-Glo ATP luminescence, 48 h;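 note: NT is the 2HG producing partner of a matched IDH1 knockdown line; 0% = DMSO-treated cells and -100% = media-only wells without cells; nearly all actives have a fitted effect of over 55% in size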
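Luminescent CellTiter-Glo readout after 48 hours of compound exposure at 37 degrees C defined viability of HT-1080-NT cells. Activity was normalized to DMSO wells and cell-free media wells; concentration-response curves were fitted and assigned curve classes.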
Starred values were filed as active, the others as inactive; i = inactive; ? = inconclusive; . = no result given; ! = not confirmed by another sample. Calls come from the whole dose curve; as a rule, active = well fitted curve in the direction sought with a large enough effect; inconclusive = small, poorly fitted or top-dose-only effect, or another doubt; inactive = no such curve, though single readings can be large; an effect the other way counts as inactive or inconclusive. Unless noted, % is set by controls: 0 for no effect and ±100 for the full control effect; potency is the fitted concentration of half-maximal effect.

SMILES	KB-V1 cytotox	KB-3-1 cytotox	HT1080 IDH1KD tx	DT40 TDP1 no CPT	DT40 TDP1 CPT	HT1080-NT tox
COCCCNC(=S)N/N=C/c1ccc(O)cc1O	i	i	-17%	?	?	-10%
Cc1c(C(=O)NCc2cccnc2)oc2ccccc12	16µM*	i	-1%	2%	-6%	8%
COc1cc(/C=C2/SC(=S)N(CC(=O)NNC(=O)c3ccc(F)cc3)C2=O)cc(OC)c1OC	?	i	9%	-4%	-27%	8%
CN1CCN(C(=O)/C=C/c2ccc(Cl)c(Cl)c2)CC1	i	i	-1%	-1%	-28%	-10%
CCC(C)c1ccccc1NC(=O)C(C)N(C)Cc1cccc(OC)c1 (stereo unspecified)	i	i	-24%	16µM*	?	-19%
CCC(=C(c1ccc(OC)cc1)c1ccc(OC)cc1)c1cn(CC(O)CN2CCN(C)CC2)c2ccccc12 (stereo unspecified)	?	?	-8%	13µM*	10µM*	-6%
O=c1cc(-c2cccnc2)oc2c1ccc1ccccc12	?	i	-8%	23µM*	?	-3%
CCCCC(=O)N(C)c1c(CC)nc2c(OCCC3CCCCC3)cccn12	?	i	?	16µM*	?	?
Cc1cc(C)cc(Oc2ccc(NC(=O)C3CC=CCC3C(=O)O)cc2)c1 (stereo unspecified)	i	i	-19%	3.7µM*	-4%	-15%
Cc1csc(C(C#N)C(=O)c2cc3ccccc3o2)n1 (stereo unspecified)	21µM*	?	?	?	?	?
CCCC(=O)NC(=S)Nc1cccc(Cl)c1N1CCCCC1	18µM*	?	10µM*	?	?	5µM*
CCOc1ccccc1N(CC(=O)NCCSc1ccccc1)S(=O)(=O)c1ccccc1	?	i	.	10µM*	?	.
O=C(NCCc1c[nH]c2ccccc12)C(=O)NCC(c1cccnc1)N1CCN(c2ccccc2)CC1 (stereo unspecified)	i	i	-23%	16µM*	18µM*	-23%
NC(=S)N/N=C/c1cccc(O)c1O	i	?	-21%	0.92µM*	0.58µM*	-17%
O=C(Nc1ccc2c(c1)OCO2)C1Cc2c(-c3ccncc3)ccnc2O1 (stereo unspecified)	i	i	9%	?	-16%	22%
COc1cc(N2C(=O)CSC23C(=O)N(Cc2cccc(F)c2)c2ccccc23)cc(OC)c1OC (stereo unspecified)	i	i	.	.	.	.
COc1ccc(-c2nnc(NC(=O)c3ccc(S(=O)(=O)N(C)CC4CCCO4)cc3)o2)c(OC)c1 (stereo unspecified)	5.8µM*	i	-26%	?	?	-25%
O=C(Nc1nc(-c2ccccc2)cs1)C1COc2ccccc2O1 (stereo unspecified)	i	i	-11%	?	-5%	-14%
CCCCNC(=O)CCCn1c(=O)[nH]c2ccc(Br)cc2c1=O	i	i	0%	-30%	-11%	-5%
CCOC(=O)c1ccc(NC(=O)CSc2nccn2-c2cc(C)cc(C)c2)cc1	i	?	.	18µM*	23µM*	.
CCCCNC(=O)C1CCC(Cn2c(=O)c3sccc3n(Cc3ccccc3)c2=O)CC1 (stereo unspecified)	i	i	.	4%	0%	.
O=C1C=C(Nc2ccc(Cl)cc2)CC(c2ccccc2)C1 (stereo unspecified)	?	?	9.2µM*	12µM*	21µM*	12µM*
COc1cc(OC)c(N(C)C(=O)Cn2ncc3c([nH]c4ccccc43)c2=O)cc1Cl	i	i	.	?	?	.
Cc1cc(C)c(S(=O)(=O)N2CCN(C(=O)c3ccc(-n4nc(C)c(Cl)c4C)cc3)CC2)c(C)c1	i	?	-20%	16µM*	23µM*	-18%
CCN(CC)CCNC(=O)c1cc2c(-c3ccc(Cl)cc3)nn(C)c2s1	?	?	18µM*	?	?	18µM*
SMILES	KB-V1 cytotox	KB-3-1 cytotox	HT1080 IDH1KD tx	DT40 TDP1 no CPT	DT40 TDP1 CPT	HT1080-NT tox
CNC(=O)CC(CC(=O)c1ccccc1)c1ccccc1 (stereo unspecified)	i	i	10%	-20%	-23%	7%
CCc1nc(SCc2cc(=O)c3cc(F)ccc3[nH]2)n[nH]1	i	i	.	?	-14%	.
COc1cc(OC)c(N(C)S(=O)(=O)c2cccc(C(=O)NCc3cccs3)c2)cc1Cl	i	i	-13%	?	?	-16%
Cc1ccc(CCNC(=O)c2ccc(CS(=O)(=O)Cc3ccccc3F)o2)cc1	5.8µM*!	i	-5%	16µM*	?	-7%
COc1ccc(CCNC(=O)c2ccc3c(c2)N(Cc2ccc(F)cc2)C(=O)c2ccccc2S3(=O)=O)cc1OC	.	.	.	12µM*	?	.
CCCC(=O)N(c1ccc2oc(C)c(C(C)=O)c2c1)S(=O)(=O)c1ccc(C(=O)O)cc1	i	i	2%	?	-12%	0%
Cc1cccc(Oc2nc(-c3ccncc3)nc3ccccc23)c1	i	i	?	?	?	?
COc1ccccc1C(C)Nc1nc(-c2cccnc2)nc2ccccc12 (stereo unspecified)	i	i	?	23µM*	18µM*	?
COCCC(=O)N1CCCC(C(=O)c2ccc(Oc3ccccc3)cc2)C1 (stereo unspecified)	i	i	-2%	21µM*	-29%	-7%
CC(C)(C)OC(=O)N1Cc2ccccc2C[C@H]1C(=O)NCC(=O)NCC1CCCO1 (stereo partly specified)	i	i	-2%	27%	-17%	16%
O=C1NC(=O)C2(CCCCCCCCCCC2)N1	i	i	-14%	-17%	0%	-9%
O=C(CSc1nc2ccccc2n1Cc1ccccc1F)NCc1ccccc1	i	i	.	16µM*	?	.
COCCCNC(=O)c1ccc(Cn2c(=O)c3ccccc3n(CC(=O)Nc3c(C)cccc3C)c2=O)cc1	i	i	.	-7%	?	.
Cc1ccccc1NC(=O)C(=O)c1cn(C)c2ccccc12	i	i	20%	14%	-13%	20%

Source: PubChem
